Mcl1-Bid inh: Mcl-1/Bid interaction inhibition; TR-FRET Mcl-1/Bid-Dy647 peptide binding, 1536-well; inhibition, % at 21.7 µM; 220,000 compounds, 0.97% hits;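 active = compounds that cut the binding signal by more than half at the single screening dose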;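 note: His-tagged Mcl-1 with europium anti-His antibody binding Bid BH3 peptide; 0% = Mcl-1 plus peptide wells and 100% = peptide-only wells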
Target sequence (Q07820 whole entry, looked up): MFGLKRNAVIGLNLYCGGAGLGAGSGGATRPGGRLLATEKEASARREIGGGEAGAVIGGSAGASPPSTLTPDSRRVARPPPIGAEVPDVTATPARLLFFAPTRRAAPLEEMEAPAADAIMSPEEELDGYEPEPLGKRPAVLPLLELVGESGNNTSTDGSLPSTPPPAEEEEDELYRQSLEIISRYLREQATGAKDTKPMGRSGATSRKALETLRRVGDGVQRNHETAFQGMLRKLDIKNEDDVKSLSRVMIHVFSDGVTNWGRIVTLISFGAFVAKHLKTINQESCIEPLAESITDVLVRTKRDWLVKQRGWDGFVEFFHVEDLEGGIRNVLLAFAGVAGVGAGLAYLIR
14-3-3 Bad inh: disrupts binding of bovine 14-3-3 zeta to phospho-Bad peptide | TR-FRET 14-3-3zeta/Dy647-pBad peptide displacement, 1 h | P63103 | AID 781 | 220,000 compounds, 0.71% hits | inhibition, % at 21.7 µM;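 active = inhibition above about 70%, limit read from the data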;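 note: 0% = full 14-3-3 plus peptide FRET controls and 100% = background without 14-3-3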
Target sequence (P63103 whole entry, looked up): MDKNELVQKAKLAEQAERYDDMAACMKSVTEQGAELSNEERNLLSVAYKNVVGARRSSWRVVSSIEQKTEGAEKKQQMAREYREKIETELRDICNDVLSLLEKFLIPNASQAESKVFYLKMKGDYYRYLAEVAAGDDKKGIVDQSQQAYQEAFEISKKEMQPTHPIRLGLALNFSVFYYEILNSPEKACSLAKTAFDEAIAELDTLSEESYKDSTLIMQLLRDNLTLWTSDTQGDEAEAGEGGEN
Hck Nef HTS: inhibitors of human Hck kinase activated by Nef; 220,000 compounds, 0.68% hits; Recombinant Hck-YEEI plus Nef, Z-Lyte FRET kinase assay; inhibition, % at 20 µM; AID 463187;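 active = Hck-Nef kinase inhibition above about 50%, limit read from the data; inactive = inhibition below that limit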;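 note: 0% = DMSO with Hck plus Nef and 100% = Hck alone without Nef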
Pf gametocyte: kills late stage P. falciparum gametocytes; P. falciparum stage V gametocytes, ATP luminescence, 24 h; inhibition, % at 10.9 µM; 150,000 compounds, 0.065% hits; AID 743093;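 active = inhibition above the mean plus 3 SD of compounds within the control limits, set per campaign, cut at about 38% in these data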;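 note: 0% = DMSO wells and 100% = medium only without gametocytes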
Mcl1-Noxa inh: Mcl-1/Noxa interaction inhibition. Q07820. inhibition, % at 21.7 µM. 220,000 compounds, 1.5% hits. TR-FRET Mcl-1/Noxa peptide binding, 2 h. AID 1022;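 active = compounds that cut the protein-peptide binding signal by more than 50% relative to plate controls in a single-dose test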;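 note: His-tagged Mcl-1 with rhodamine Noxa BH3 peptide and terbium anti-His antibody; 0% = Mcl-1 plus Noxa peptide wells and 100% = peptide-only wells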
Bim-Mcl-1: disrupts Bim peptide binding to human Mcl-1; 190,000 compounds, 0.1% hits; Bead-based flow cytometry, Bim peptide-Mcl-1 binding; inhibition, % at 10 µM; Q07820; in the data active = inhibition above about 40%;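 note: 0% = no compound tracer wells and 100% = peptide blocker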
An asterisk follows results filed as active; . = not tested or not shown; [ ] = another dose, or the depositor's remark. Sampled rows, rich in hits. Any-hit rate of the full collection: about 2.9%.

SMILES	Mcl1-Bid inh	14-3-3 Bad inh	Hck Nef HTS	Pf gametocyte	Mcl1-Noxa inh	Bim-Mcl-1
O=C(Nc1ccccc1)c1ccc2ccccc2n1	-4.2	79.7*	23.2	.	5.2	-1.0
CN(C)c1ccc(/C=N/NC(=O)c2cc(-c3ccc4c(c3)OCO4)n[nH]2)cc1	1.3	1.1	10.0	-1.9	59.8*	.
c1ccc2c(c1)[nH]c1c(N3CCOCC3)ncnc12	4.1	2.8	2.2	-9.1	8.4	-1.0
CC1=C(C(=O)OC(C)C)C(c2cccs2)C(C(=O)OC(C)C)=C(C)N1	-27.5	-11.8	3.6	-12.2	13.5	0.0
[O-][n+]1onc2c1CCC(=N/O)/C2=N\Nc1ccccc1	-28.2	37.3	11.1	.	78.2*	.
CCOc1cc(/C=C2/C(=N)N3C=CSC3=NC2=O)ccc1OCCCOc1ccccc1C	57.3*	7.9	3.8	-6.8	35.3	0.0
CCOC(=O)C(C(=O)N(C)C)c1ncc(C(F)(F)F)cc1Cl (centres undefined)	-7.0	-2.4	3.6	-2.9	-2.2	0.0
Cc1nn(-c2ccccn2)c2c1C(=O)C(Br)CC2 (centres undefined)	-8.8	-14.5	24.4	.	54.6*	18.0
O=C(COC(=O)Cc1ccc(F)cc1)NCc1ccco1	-21.8	0.6	16.3	49.2*	6.9	-2.0
O=C(N/N=C/c1cccc(OC(=O)N2CCOCC2)c1)c1cccs1	4.8	8.1	1.0	6.1	1.5	0.0
Cc1nn(C)cc1CN(C)C(=O)c1cc(-c2ccccc2)nc2ccc(Br)cc12	-10.8	-5.5	17.5	-15.2	-2.2	-1.0
CC(NC(=O)COC(=O)Cc1ccsc1)C1CC2CCC1C2 (centres undefined)	-22.2	1.2	4.4	-2.9	9.9	-8.0
CCNc1nc(NCC)nc(N/N=C/c2ccc(O)c(O)c2)n1	-44.7	-12.8	-12.2	-15.7	54.1*	2.0
COc1ccc(OCC(=O)Nc2ccc(S(=O)(=O)N3CCCCCC3)cc2)cc1	5.0	-0.6	-0.7	-3.9	8.5	-2.0
COc1ccc(C(=O)Nc2ncc3c(n2)CC(c2ccco2)CC3=O)cc1 (centres undefined)	-24.6	-11.2	0.2	.	52.5*	1.0
CCn1c(SCC(=O)Nc2cc(S(=O)(=O)N3CCOCC3)ccc2OC)nnc1-c1ccncc1	-31.6	-8.1	-0.3	0.6	14.9	0.0
CCCSCCCNC(=O)CC1Oc2ccccc2NC1=O (centres undefined)	-28.1	6.7	1.6	.	3.2	0.0
CN(C)c1cccc(NC(=O)C2(C)CC2(Cl)Cl)c1 (centres undefined)	-68.3	-4.7	-1.6	11.6	39.3	84.0*
COc1ccc(C2=NN(c3ccccc3)C(=O)/C2=C\c2ccc(O)c(OC)c2)cc1	-30.6	6.8	13.8	10.4	52.4*	3.0
COCCCNC(=O)c1ccccc1Oc1ccccc1	-21.5	-3.9	4.3	8.7	-0.4	0.0
O=c1c2c([N+](=O)[O-])cc([N+](=O)[O-])cc2sn1-c1ccc(Br)cc1	30.8	51.2	-9.1	.	91.3*	-16.0
CCOC(=O)C1=C(C)N(c2ccc(C)cc2)C(=O)/C1=C\c1ccc(O)c(OC)c1	-164.5	25.8	-36.1	-27.6	38.6	.
CCC(C(=O)NC1CCCC1)N(C(=O)Cn1nnc(-c2ccc(C)o2)n1)c1cnc2ccccc2c1 (centres undefined)	-37.1	77.6*	0.3	-1.0	18.6	-1.0
CCN(CC)CCn1c(/N=C/c2ccc(OC)c(OC)c2)nc2ccccc21	.	.	.	15.8	.	.
O=C1C2CC=C(Cl)CC2C(=O)N1CCCCCCN1C(=O)C2CC=C(Cl)CC2C1=O (centres undefined)	-26.9	11.2	0.7	.	54.8*	1.0
SMILES	Mcl1-Bid inh	14-3-3 Bad inh	Hck Nef HTS	Pf gametocyte	Mcl1-Noxa inh	Bim-Mcl-1
OC1CCCN(Cc2ccc3ccc4cccc5ccc2c3c45)C1 (centres undefined)	3.7	-4.4	2.9	.	-21.6	0.0
COc1cc(-c2nnc(SCc3cc(=O)oc4cc(O)c(O)cc34)o2)cc(OC)c1OC	-72.0	-8.1	10.8	-39.9	77.1*	5.0
C/C(=N\Nc1ccccn1)c1ccc(OC(F)F)cc1	-13.2	-10.0	-0.7	-4.9	10.2	0.0
CC(NC(=O)Nc1ccccn1)N1C(=O)C2C3C=CC(C3)C2C1=O (centres undefined)	-11.1	0.6	0.1	.	-4.5	48.0*
O=C(NCC1CCCO1)c1coc2nc3ccccc3nc12 (centres undefined)	-18.6	12.3	9.1	.	-6.9	1.0
CC1=C(C(=O)OC(C)C)C(c2ccccc2Cl)CC(=O)N1 (centres undefined)	-4.0	80.0*	0.5	.	-6.5	-1.0
Cc1c(C#N)c(O)n(C)c(=O)c1N=Nc1ccc(S(N)(=O)=O)cc1	-29.9	-5.2	-23.4	15.8	27.8	5.0
CCOC(=O)/C=C/C(=O)Nc1cccc([N+](=O)[O-])c1	-7.6	15.8	-0.8	.	66.5*	0.0
COc1ccc(CCN2C(=O)NC(NC(=O)CC(C)C)(C(F)(F)F)C2=O)cc1OC (centres undefined)	-10.0	-18.9	1.6	15.0	7.8	-4.0
c1ccc2c(c1)ncn2CCCOc1ccc2c(c1)CCC2	13.9	-12.5	2.0	-10.0	16.6	-5.0
Fc1cccc(Cl)c1CNc1ccc(N2CCCC2)cc1	-39.7	27.4	-63.0	-25.1	72.3*	16.0
CCN(CC)c1ccc(CNc2nc3ccccc3n2C)cc1	96.8*	1.0	19.0	-20.6	11.0	.
Cc1cccc(OCC(=O)Nc2ccncc2)c1C	.	.	.	6.2	.	.
CCOC(=O)C1CCCN(c2ccc(NC(=O)c3snc4c(=O)[nH]cnc34)cc2)C1 (centres undefined)	-60.2	11.8	3.3	15.0	63.4*	-3.0
O=C(CC1S/C(=N/N=C/c2c[nH]c3ccc(OCc4ccccc4)cc23)NC1=O)Nc1ccccc1 (centres undefined)	57.8*	6.4	6.4	1.9	67.2*	-5.0
Cc1cc(C)c2c(c1)NC(C(=O)O)C1CC=CC21 (centres undefined)	.	.	.	-11.8	.	.
C=CCn1c(=NC(=O)c2ccc(S(=O)(=O)N3CCc4ccccc4C3)cc2)sc2cc(S(N)(=O)=O)ccc21	45.8	30.1	15.8	-17.5	-145.8	-6.0
c1ccc(CCNc2ncnc3c2nnn3Cc2ccccc2)cc1	-6.2	0.3	1.7	.	-9.7	-1.0
CCOC(=O)N1CCC(NC(=O)c2cc(C(=O)Nc3ccc(OC)c(OC)c3)ccc2CO)CC1	13.2	6.6	0.1	-18.1	5.4	0.0
O=C(COC(=O)CCC(=O)c1ccc(F)cc1)NCc1ccco1	-34.2	-8.9	1.0	-17.9	-3.2	-1.0
O=C(/C=C/c1ccc2c(c1)OCO2)Nc1nc2ccc(F)cc2s1	61.1*	27.4	36.6	14.0	70.8*	.
CCCC(c1nnnn1C1CCCCC1)N1CCN(C2CCCC2)CC1 (centres undefined)	51.4*	25.6	-2.1	-33.7	12.4	-3.0

From PubChem BioAssay
